The source of these data is PubChem BioAssay.

For orientation: AC50 means the concentration at which the activity in the assay is half-maximal. By remaining activity is commonly meant the share of the control activity or signal that is left under treatment.

Inconclusive results are not listed. Active and inactive are the calls of the source. Unless noted, the rule behind the calls is not given here.

Assay [1] is described as follows: stimulators of insulin release from INS-1E, primary screen, cell-based, 5 mM glucose, NPC library (AID 1117329;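 active = compound raises insulin release from rat beta cells at 5 mM glucose, no numeric limit stated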). To be noted: rat INS-1E insulin secretion, at 10 µM, stronger effect = higher value.
Assay [2] is described as follows: growth inhibition of GSK3B-pretreated HCT116 cells – cell-based, CellTiter-Glo, 0.2 to 20 µM (AID 1117336;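 active = compounds lowering colon cancer cell viability after pretreatment blocking the GSK3B kinase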). To be noted: HCT116 viability after GSK3B inhibitor, at 20 µM, stronger effect = higher value. (In ATP-based viability assays light output follows the ATP content of the culture.)
Assay [3] in a line: inhibition of endothelial tube formation, primary screen, imaging, VEGF stimulated, CD31 staining, tube area, NPC library (AID 1117340;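 active = compound that reduces growth-factor-driven endothelial tube area in a mixed cell culture, no cutoff stated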). To be noted: VEGF-stimulated ADSC/ECFC co-culture, at 10 µM, stronger effect = higher value.
Assay [4] is described as follows: glucagon-like peptide 1 release enhancers, primary assay, NCI-H716 cell line, NPC library (AID 1117341;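 active = compound raises GLP1 secretion from the human gut endocrine cells, with no numeric limit stated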). To be noted: NCI-H716 cells, at 10 µM, stronger effect = higher value.
The nature of assay [5]: HCT116 colon cancer cell growth inhibition, primary screen, CellTiter-Glo luminescence, NPC library (AID 1117342;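 active = compounds that lower survival of HCT116 colon cancer cells in the luminescence readout, no numeric limit stated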). To be noted: at 20 µM (top of the series).
A short description of assay [6]: CellTiter-Glo luminescent readout of SW480 viability loss, NPC library primary (AID 1117343;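 active = compounds that lower viability of the colon cancer cells in the luminescence readout, with no numeric limit stated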). To be noted: CellTiter-Glo luminescence; at 20 µM (top of the series).
A short description of assay [7]: decreased DLD-1 cellular survival, CellTiter-Glo luminescent readout, NPC compound collection, primary HTS (AID 1117346;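 active = compounds that lower survival of DLD-1 colon cancer cells in the luminescence readout, no cutoff given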). To be noted: DLD-1 viability, CellTiter-Glo luminescence; at 20 µM (top of the series).
The nature of assay [8]: modulation of C. elegans fzo-1 (AID 1259413).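 Note: fzo-1 mutant C. elegans worms in liquid wells.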 To be noted: C. elegans fzo-1 modulator screen, mean read-out; stronger effect = higher value.
Assay [9] is described as follows: differential killing of epithelial or mesenchymal cells, primary screen, imaging, PC-3E GFP, TEM4-18 mCherry, co-culture (AID 1345086;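 active = compounds killing one labelled cell type while sparing the other, by normalised counts and ratio limits, not self-fluorescent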;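 for all read-outs here: cells exposed to compound for 72 h before imaging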;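 for red/green cell ratio (normalised): normalised mesenchymal count divided by normalised epithelial count so high means epithelial killing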). To be noted: imaging cell counts, at 1 µM; for red/green cell ratio (normalised): actives lie on both sides, counts scaled to control wells, 1 = unselective.
The nature of assay [10]: growth inhibition of DIPG glioma cells, dose response, cell-based, SU-DIPG-XVII, MIPE5.0, CellTiter-Glo, qHTS (AID 1347060; cut-off not given, nearly all actives have AC50 up to about 26 µM). To be noted: SU-DIPG-XVII viability, CellTiter-Glo ATP luminescence.
A short description of assay [11]: growth inhibition of DIPG glioma cells, dose response, cell-based, JHH-DIPG-1, MIPE4.0, CellTiter-Glo, qHTS (AID 1347062; cut-off not given, nearly all actives have AC50 up to about 27 µM;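 for AC50: cells exposed to compound for two days before readout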). To be noted: JHH-DIPG-1 viability, CellTiter-Glo ATP luminescence.
The nature of assay [12]: growth inhibition of DIPG glioma cells, dose response, cell-based, SU-DIPG-IV, MIPE4.0, CellTiter-Glo, qHTS (AID 1347063; cut-off not given, nearly all actives have AC50 up to about 30 µM;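 note: compound exposure lasted 48 hours before the viability readout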). To be noted: SU-DIPG-IV viability, CellTiter-Glo ATP luminescence.
For assay [13], the system named is Aerobactin synthetase IucA (Klebsiella pneumoniae). The experiment in a line: IucA aerobactin synthetase inhibitors, biochemical, Tocris library, absorbance (AID 1345561).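 Note: 100% = enzyme without compound and 0% = no enzyme.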 To be noted: purified IucA enzyme assay, absorbance (OD) read-out; stronger effect = lower value;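 tested at 8 µM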.
A short description of assay [14]: growth inhibition of DIPG glioma cells, dose response, cell-based, SU-DIPG-XIII, MIPE4.0, CellTiter-Glo, qHTS (AID 1347061; cut-off not given, nearly all actives have AC50 up to about 37 µM;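 note: cells exposed to compound for 48 hours before readout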). To be noted: SU-DIPG-XIII viability, CellTiter-Glo ATP luminescence.
A short description of assay [15]: growth inhibition of DIPG glioma cells, dose response, cell-based, SU-DIPG-XIII, MIPE5.0, CellTiter-Glo, qHTS (AID 1347064; cut-off not given, nearly all actives have AC50 up to about 23 µM). To be noted: SU-DIPG-XIII viability, CellTiter-Glo ATP luminescence.
[16] abbreviates: measured here: epithelial PC-3E GFP cell survival.
Where [17] appears, read: measured here: mesenchymal TEM4-18 mCherry cell survival.

For the molecule `Nc1nc2c(ncn2COC(CO)CO)c(=O)[nH]1`, the insulin secretion stimulation in assay [1] was 0% (inactive). Moreover, the viability decrease in assay [2] is -10.4% (inactive). Moreover, in assay [3], the tube area decrease was -6.4% (inactive). For the same molecule, the GLP1 secretion stimulation in assay [4] was -2% (inactive). In addition, in assay [5], the inhibition of viability is 4.7% (inactive). Further, the viability decrease (inhibition) in assay [6] was -10.2% (inactive); in assay [7], -8.6% (inactive). Further, the mean signal in assay [8] was 268 (inactive). Besides, the red/green cell ratio (normalised) in [9] was 1.03 (inactive). The values for the normalised cell number in assay [9] (setting [16]) and in assay [9] (setting [17]) were 1.04 and 1.07, respectively. In assay [10], the molecule was called inactive. Besides, the concentration at half-maximal activity (AC50) was 16.6 µM (active) in assay [11] and 20.9 µM (active) in [12].
`NS(=O)(=O)Cc1noc2ccccc12`: in [1], the insulin secretion stimulation is -1.7% (inactive). In addition, the viability decrease in assay [2] is -1.75% (inactive). Besides, in assay [3], the tube area decrease was 3.7% (inactive). The GLP1 secretion stimulation in [4] was 2.1% (inactive). In assay [5], the inhibition of viability is 4.9% (inactive). Besides, the viability decrease (inhibition) in assay [6] was 44.2% (inactive); in assay [7], 24.9% (inactive). Further, the mean signal in assay [8] was 260 (inactive). The remaining activity in assay [13] was 96.2% (inactive).
In the case of `CCCN[C@H]1CCc2nc(N)sc2C1`, in assay [1], the insulin secretion stimulation is -3.1% (inactive). For the same molecule, the viability decrease in [2] is 7.2% (inactive). The tube area decrease in [3] is -9.5% (inactive). In addition, the GLP1 secretion stimulation in assay [4] was 2.6% (inactive). Further, in [5], the inhibition of viability was 5.4% (inactive). Besides, the viability decrease (inhibition) in assay [6] was 51.7% (active); in assay [7], 38.1% (inactive). Also, in assay [8], the mean signal is 239 (inactive). The red/green cell ratio (normalised) in [9] was 0.69 (inactive). Further, the values for the normalised cell number in [9] (setting [16]) and in [9] (setting [17]) were 1.3 and 0.89, respectively. Also, the call in [10], in [14], in assay [11] and in assay [15] was inactive.
On to `Nc1[nH]c(=O)ncc1F`, for which, in assay [1], the insulin secretion stimulation was -1.8% (inactive). Moreover, the viability decrease in assay [2] is -5.1% (inactive). For the same molecule, the tube area decrease in assay [3] is -15.9% (inactive). In addition, the GLP1 secretion stimulation in assay [4] was 2.3% (inactive). Also, the inhibition of viability in assay [5] was -15.1% (inactive). The viability decrease (inhibition) is -13.1% (inactive) in assay [6] and -0.9% (inactive) in assay [7]. Moreover, the mean signal in assay [8] is 243 (inactive). Further, in assay [9], the red/green cell ratio (normalised) was 1.01 (inactive). Also, the values for the normalised cell number in assay [9] (setting [16]) and in assay [9] (setting [17]) were 0.89 and 0.9, respectively. The outcome in assay [10] and in assay [15] was inactive.
Turning to `COC1=C(OC)C(=O)C(CCCCCCCCCCO)=C(C)C1=O`, the insulin secretion stimulation in [1] is 2.2% (inactive). The viability decrease in [2] is 118% (active). In addition, the tube area decrease in assay [3] is 66.9% (active). The GLP1 secretion stimulation in assay [4] was 2.2% (inactive). Further, in assay [5], the inhibition of viability was 94.2% (active). The viability decrease (inhibition) in [6] is 120% (active); in assay [7], 82.7% (active). For the same molecule, the mean signal in assay [8] was 254 (inactive). Further, the red/green cell ratio (normalised) in assay [9] was 0.83 (inactive). Further, the normalised cell number was 1.18 in [9] (setting [16]) and 0.98 in assay [9] (setting [17]). The molecule was called inactive in assay [10].
Turning to `CC(C)(C#N)c1cc(Cn2cncn2)cc(C(C)(C)C#N)c1`, the insulin secretion stimulation in [1] is 2.3% (inactive). The viability decrease in assay [2] is -0.4% (inactive). Besides, the tube area decrease in [3] was -11.4% (inactive). The GLP1 secretion stimulation in assay [4] was 2.1% (inactive). In addition, in [5], the inhibition of viability was -5.9% (inactive). Besides, the results for the viability decrease (inhibition) in assay [6] and in [7] were 45.5% (inactive) and 0.55% (inactive), respectively. Also, in [8], the mean signal is 266 (inactive). Besides, the red/green cell ratio (normalised) in assay [9] was 1.37 (inactive). In addition, the normalised cell number in [9] (setting [16]) amounted to 0.74; in [9] (setting [17]), 1.02. In addition, the molecule was classed as inactive in assay [10], in assay [14] and in assay [11].
Regarding `Cc1cnc(NC(=O)C2=C(O)c3ccccc3S(=O)(=O)N2C)s1`, the insulin secretion stimulation in assay [1] is -1% (inactive). In addition, the viability decrease in assay [2] is -14.6% (inactive). Also, in assay [3], the tube area decrease was -8.1% (inactive). Moreover, in assay [4], the GLP1 secretion stimulation was -2.4% (inactive). Moreover, in [5], the inhibition of viability is 19.1% (inactive). Also, the viability decrease (inhibition) is 23.9% (inactive) in [6] and 4.7% (active) in assay [7]. In assay [8], the mean signal is 257 (inactive). The red/green cell ratio (normalised) in assay [9] is 0.91 (inactive). Besides, the results for the normalised cell number in [9] (setting [16]) and in assay [9] (setting [17]) were 1.16 and 1.05, respectively. Moreover, the call in assay [10], in assay [11], in [12] and in assay [15] was inactive.
